Rows were chosen to be rich in hits. Some 7% of all compounds tested hit in one or more screens of this group.
GCN5L2 inh: blocks human GCN5L2 histone acetyltransferase; 0.21% of 390,000 active; Potency, µM (top dose mostly 58.9 µM), for the others: at the highest dose activity change, negative = inhibition, most hits filed as inhibitors; AID 504327; GCN5L2 HAT assay, ThioGlo1 CoA-SH fluorescence; Q92830; further: potency means the concentration at half of the fitted maximal effect; on the % scale 0 is the no-effect control and ±100 the full control effect
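GCN5L2 (20 nM) in 50mM HEPES pH 7.5, 0.1mM EDTA, 0.01% Tween-20 preincubated 15 min with compounds at room temperature. Reaction started with H3(1-25) 75uM, acetyl-CoA 70uM, ThioGlo1 50uM; CoA-thiol fluorescence (Ex340/Em540) read at 0 and 20 min.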
JMJD2A Tudor: JMJD2A Tudor domain (human) inhibition; 4.4% of 390,000 active; AlphaScreen JMJD2A-Tudor / H3K4me3 peptide binding; Potency, µM (highest dose often 114 µM), for the others: at the highest dose activity change, negative = inhibition, hits mostly inhibitors; O75164; further: potency means the concentration at half of the fitted maximal effect; on the % scale 0 is the no-effect control and ±100 the full control effect; nearly all actives have a fitted effect of over 50% in size
PLK1 PBD block: PLK1 (human) polo-box domain binding inhibition | P53350 | Plk1 PBD binding of FITC phosphopeptide, fluorescence polarization | Potency, µM, without a hit: max response, negative = inhibition, hits mostly inhibitors | 2.8% of 360,000 active; further: potency means the concentration at half of the fitted maximal effect; series mostly up to about 57 µM; on the % scale 0 is the no-effect control and ±100 the full control effect; nearly all actives have a fitted effect of over 65% in size
BAZ2B block: inhibitors of human BAZ2B bromodomain; 4.4% of 360,000 active; AID 504333; AlphaScreen BAZ2B-H3K14Ac peptide displacement; Potency, µM (series often up to 114 µM), for the others: at the highest dose activity change, negative = inhibition, hits mostly inhibitors; further: potency means the concentration at half of the fitted maximal effect; on the % scale 0 is the no-effect control and ±100 the full control effect; nearly all actives have a fitted effect of over 60% in size
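Complex of BAZ2B and biotin-H3K14Ac (50 nM apiece) forms over 30 min at RT, then faces library compounds up to 110 uM for another 30 min; AlphaScreen beads added, 20 min dark incubation, luminescence read.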
PI5P4Ka inh: blocks human PI5P4K alpha kinase activity. PI5P4Kalpha enzyme, ADP-Glo luminescence, 60 min; active compounds read low. max response, %. 1.2% of 330,000 active; active means max response of -50% or lower; inconclusive means between -30% and -50%; inactive means -30% or higher; further: value at the top dose of about 77 µM; on the % scale 0 is the no-effect control and ±100 the full control effect
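ADP-Glo luminescence end-point after a 60 min room-temperature kinase reaction. PI5P4Kalpha and substrate in HEPES pH 7.4 buffer with EGTA, 0.1% CHAPS and 5% DMSO; ATP at 5 microM final.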
HP1b chromo inh: blocks HP1-beta chromodomain binding to methylated histone tails; Potency, µM (highest dose often 114 µM), for the others: at the highest dose activity change, negative = inhibition, actives largely listed as inhibitors; AlphaScreen HP1-beta / biotin-H3K9me3 peptide binding; P83916; 0.56% of 390,000 active; further: potency means the concentration at half of the fitted maximal effect; nearly all actives have a fitted effect of over 70% in size
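Compound inhibition of the preformed complex between 50 nM HP1-beta and 50 nM biotinylated H3K9me3 peptide was read by AlphaScreen. Buffer was PBS pH 7.4 with 0.01% Tween-20. Incubations ran 30 min at room temperature, with 10 ug/mL donor/acceptor beads.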
An asterisk follows results filed as active; [ ] = dose if it differs, or a comment. Unless noted, the call rests on the fitted dose curve; in most records, active means well fitted curve in the direction sought with a large enough effect; inconclusive means small, poorly fitted or top-dose-only effect, or another doubt; inactive means no such curve, though single readings can be large; an effect the other way counts as inactive or inconclusive.

What do the screens show for `CCCCCOc1ccc(NC(=O)C(=O)NCC2CCCN2CC)cc1` (centres undefined)?
GCN5L2 inh: -9%; JMJD2A Tudor: -11%[11.4 µM]; PLK1 PBD block: -7%; BAZ2B block: -12%; PI5P4Ka inh: -2; HP1b chromo inh: 19%

How did CCOC(=O)[C@]12CCCC=C1N(Cc1ccccc1)C(=O)[C@H](CC(=O)N1CCN(C(=O)c3ccco3)CC1)C2 do in these assays?
PLK1 PBD block: -3%; PI5P4Ka inh: 2

How did CC(CNC(=O)CC[C@H]1O[C@@H](n2cnc3c(NC(=O)c4ccccc4)ncnc32)[C@H](O)[C@@H]1O)c1ccccc1 (some centres undefined) do in these assays?
PLK1 PBD block: -13%; PI5P4Ka inh: -5

What do the screens show for `CCCc1nn2c(=O)cc(COc3cccc(NC(=O)c4ccco4)c3)nc2s1`?
GCN5L2 inh: -5%; JMJD2A Tudor: -22%; PLK1 PBD block: -24%; BAZ2B block: -3%; PI5P4Ka inh: -3; HP1b chromo inh: 30%

How did Cc1ccc(C(=O)CCS(=O)(=O)c2ccc(Cl)cc2)cc1 do in these assays?
GCN5L2 inh: 1%; JMJD2A Tudor: -14%; PLK1 PBD block: inconclusive; BAZ2B block: 0%; PI5P4Ka inh: 5; HP1b chromo inh: 38%

How did O=C(c1c[nH]c2ccccc12)C(O)C(c1ccccc1)N1CCOCC1 (centres undefined) do in these assays?
GCN5L2 inh: 2%; JMJD2A Tudor: -4%; PLK1 PBD block: -9%; BAZ2B block: 5%; PI5P4Ka inh: -3; HP1b chromo inh: 12%

Results for C=CCNc1ncnc2c1cnn2-c1ccc(Cl)cc1 ?
GCN5L2 inh: 1%; JMJD2A Tudor: inconclusive; PLK1 PBD block: 21µM*; BAZ2B block: 8%; PI5P4Ka inh: -7; HP1b chromo inh: -11%

What do the screens show for `Cc1ccc(CNC(=O)CCc2c(C)c3ccc(O)c(C)c3oc2=O)cc1`?
GCN5L2 inh: -9%; JMJD2A Tudor: -16%; BAZ2B block: 0%; HP1b chromo inh: 7%

Results for CCc1ccc(OC(=O)/C=C/c2ccco2)cc1 ?
GCN5L2 inh: -5%; JMJD2A Tudor: 80%; PLK1 PBD block: -5%; BAZ2B block: inconclusive; PI5P4Ka inh: -1; HP1b chromo inh: -20%

Results for COc1cccc(/C=C2/CCC(CN(C)C)C2=O)c1 (centres undefined) ?
JMJD2A Tudor: 79µM*; PLK1 PBD block: 3.4µM*; PI5P4Ka inh: -15; HP1b chromo inh: inconclusive

What do the screens show for `CC(C)c1ccc(CN2CCN(C(=O)CCl)CC2)cc1`?
GCN5L2 inh: -5%; JMJD2A Tudor: -2%; PLK1 PBD block: -23%; BAZ2B block: -37%; PI5P4Ka inh: 3; HP1b chromo inh: 39%

How did NC(=O)C[C@H](N)c1cn([C@@H](CC(N)=O)C(=O)N2CCNCC2)nn1 do in these assays?
GCN5L2 inh: -1%; JMJD2A Tudor: 79µM*; PLK1 PBD block: -2%; BAZ2B block: inconclusive; PI5P4Ka inh: -17; HP1b chromo inh: -4%

Results for CCOc1ccc(NS(=O)(=O)c2ccc(NC(=S)NC(=O)C(C)C)cc2)cc1 ?
GCN5L2 inh: -20%; JMJD2A Tudor: -31%[11.4 µM]; PLK1 PBD block: 27µM*; BAZ2B block: -10%; PI5P4Ka inh: -10; HP1b chromo inh: -28%

Results for C/C(=N\Nc1ccccc1Cl)c1ccc(-n2ccnc2)cc1 ?
GCN5L2 inh: -2%; JMJD2A Tudor: 56µM*; PLK1 PBD block: -4%; BAZ2B block: 50µM*; PI5P4Ka inh: 5; HP1b chromo inh: inconclusive

Results for COc1ccc2[nH]c3c(=O)n(CCCC(=O)NC4CCCCC4C)c(=S)[nH]c3c2c1 (centres undefined) ?
GCN5L2 inh: 2%; JMJD2A Tudor: -29%; PLK1 PBD block: 30µM*; BAZ2B block: inconclusive; PI5P4Ka inh: -17; HP1b chromo inh: -13%[57 µM]

Results for CCOCc1nc(N)nc(N)c1-c1cccc(Cl)c1 ?
PLK1 PBD block: 2%; PI5P4Ka inh: 8

Results for COC(=O)c1scc(S(C)(=O)=O)c1-n1cccc1 ?
GCN5L2 inh: 1%; JMJD2A Tudor: inconclusive; PLK1 PBD block: 30µM*; BAZ2B block: -1%; PI5P4Ka inh: -11; HP1b chromo inh: 1%

Results for O=C(Nc1ccc(Oc2ccc(Cl)cc2)cc1)c1ncn[nH]1 ?
GCN5L2 inh: -5%; JMJD2A Tudor: -9%; PLK1 PBD block: -5%; BAZ2B block: -2%; PI5P4Ka inh: -3; HP1b chromo inh: 29%

Results for S=c1[nH]nc(-c2ccc3c(c2)OCO3)n1-c1ccccc1 ?
GCN5L2 inh: 13%; JMJD2A Tudor: 5µM*; PLK1 PBD block: -16%; BAZ2B block: -3%; PI5P4Ka inh: -18; HP1b chromo inh: -14%

What do the screens show for `Cc1ccc(NC(=O)c2cc(NC(=O)c3ccco3)ccc2N2CCOCC2)cc1`?
GCN5L2 inh: -8%; JMJD2A Tudor: -1%; PLK1 PBD block: -4%; BAZ2B block: 6%; PI5P4Ka inh: -5; HP1b chromo inh: 28%

How did CN(C)c1ccc(C(=O)Nc2nc3c(s2)CCCC3)cc1 do in these assays?
GCN5L2 inh: -11%; JMJD2A Tudor: 79µM*; PLK1 PBD block: 0%; BAZ2B block: inconclusive; PI5P4Ka inh: -22; HP1b chromo inh: inconclusive

Results for CCN(C(=O)COC(=O)c1cccc(S(=O)(=O)N2CCOCC2)c1)C1CCS(=O)(=O)C1 (centres undefined) ?
GCN5L2 inh: -2%; JMJD2A Tudor: 4%; PLK1 PBD block: -1%; BAZ2B block: -3%; PI5P4Ka inh: -3; HP1b chromo inh: 28%

How did Cc1cccc(-n2c(CNC(=O)c3ccc(S(=O)(=O)N4CCCCC4)cc3)n[nH]c2=S)c1 do in these assays?
GCN5L2 inh: -4%; JMJD2A Tudor: 35µM*; PLK1 PBD block: -2%; BAZ2B block: 2%; PI5P4Ka inh: -10; HP1b chromo inh: 28%

What do the screens show for `CCN(CC)S(=O)(=O)c1cccc(NC(=O)COC(=O)CCC(=O)c2ccc(F)cc2)c1`?
GCN5L2 inh: -7%; JMJD2A Tudor: -21%; PLK1 PBD block: -19%; BAZ2B block: 0%; PI5P4Ka inh: -2; HP1b chromo inh: 19%

How did CCc1nnc(NS(=O)(=O)c2ccc(NC(=O)/C=C/c3ccc(OC)cc3OC)cc2)s1 do in these assays?
GCN5L2 inh: -13%; JMJD2A Tudor: inconclusive; PLK1 PBD block: inconclusive; BAZ2B block: 56µM*; PI5P4Ka inh: inconclusive; HP1b chromo inh: -3%

How did C/C(=N\NC(=S)Nc1cccc(C)c1)c1cc2ccccc2o1 do in these assays?
GCN5L2 inh: -14%; JMJD2A Tudor: 25µM*; PLK1 PBD block: -23%; BAZ2B block: inconclusive; PI5P4Ka inh: 1; HP1b chromo inh: inconclusive

What do the screens show for `COc1cc(C(c2nnnn2C2CCCC2)N2CCc3ccccc3C2)ccc1O` (centres undefined)?
GCN5L2 inh: 2%; JMJD2A Tudor: inconclusive; PLK1 PBD block: 21µM*; BAZ2B block: -30%; PI5P4Ka inh: 2; HP1b chromo inh: inconclusive

What do the screens show for `COc1cccc(CN(C)C(=O)CCNC(=O)c2ccco2)c1`?
GCN5L2 inh: 1%; JMJD2A Tudor: -11%; PLK1 PBD block: -3%; BAZ2B block: 5%; PI5P4Ka inh: 3; HP1b chromo inh: 27%

How did O=C(O)c1c[nH]c2c(C(F)(F)F)cccc2c1=O do in these assays?
GCN5L2 inh: 1%; JMJD2A Tudor: 25µM*; PLK1 PBD block: 0%; BAZ2B block: inconclusive; PI5P4Ka inh: 1; HP1b chromo inh: 32%

How did CCOC(=O)c1ccccc1NC(=O)c1sc2ncn(Cc3cccc(F)c3)c(=O)c2c1C do in these assays?
GCN5L2 inh: -5%; JMJD2A Tudor: 0%; BAZ2B block: 3%; HP1b chromo inh: 31%

How did O=C(O)c1cc(C(=O)O)cc(-c2ccc(/C=c3/sc4nc5ccccc5n4c3=O)o2)c1 do in these assays?
GCN5L2 inh: -12%; JMJD2A Tudor: 22µM*; PLK1 PBD block: -15%; BAZ2B block: 20µM*; PI5P4Ka inh: -27; HP1b chromo inh: 16µM*
